Most compounds without a hit are left out; they make up all but 12% or so of the library.
SARS PLP yeast: qHTS of Yeast-based Assay for SARS-CoV PLP | S. cerevisiae expressing SARS-CoV PLpro, growth rescue | Potency, µM (doses to about 32.9 µM), inactives show top-dose activity, positive = growth rescue, actives largely listed as activators | actives 0.19% (n = 330,000); calls by dose curve; further: 0% is about no effect; nearly all actives have a fitted effect of over 55% in size
HCV inh: qHTS Assay for Inhibitors of Hepatitis C Virus (HCV); Huh7.5.1 HCVcc-Cre infection, luciferase reporter, 44 h; Potency, µM (doses to about 41.8 µM), for the others: at the top dose activity change, negative = inhibition, actives largely listed as inhibitors; actives 3.4% (n = 340,000); AID 651820, 2012; further: on the % scale 0 is the no-effect control and ±100 the full control effect
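Cells (1,000/well) were plated 4 h before compound, then infected with HCVcc-Cre virus (~0.5 moi). After 44 h further culture, infection was read as luciferase luminescence following a 15 min substrate incubation at room temperature.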
Pf growth 96h: Primary qHTS for delayed death inhibitors of the malarial parasite plastid, 96 hour incubation; Potency, µM (doses to about 28.7 µM), inactives show at the top dose activity change, negative = inhibition, most hits filed as inhibitors; actives 6.9% (n = 320,000); P. falciparum luciferase reporter growth, 96 h; further: on the % scale 0 is the no-effect control and ±100 the full control effect
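Parasite growth measured via integrated firefly luciferase reporter in P. falciparum. Infected erythrocytes at 2% hematocrit, 0.05% parasitemia final were treated 96 hours at 37 C under 5% CO2, and luminescence was read.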
NS1 function inh: qHTS Assay for Inhibitors of Influenza NS1 Protein Function; Potency, µM (titrated, usually from 46.1 µM), inactives show at the top dose activity, positive = more growth; actives 0.4% (n = 270,000); AID 2326, 2010; calls by dose curve; further: actives are rising curves; nearly all actives have a fitted effect of over 50% in size
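S. cerevisiae expressing influenza A NS1, grown in glucose, washed, then diluted 1:100 into pH 6.0 -URA galactose medium with 23 nl compound. Growth recovery read as OD600; NS1-free strain serves as control.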
AMA1 RON2 block: qHTS for Inhibitors of AMA1-RON; Towards Development of Antimalarial Drug Lead: Primary Screen. Plasmodium falciparum AMA1 (3D7) - RON2 peptide interaction. AlphaScreen AMA1-biotinylated RON2 peptide binding. Potency, µM (doses to about 58.2 µM), without a hit: top-dose activity change, negative = inhibition, most hits filed as inhibitors. actives 0.2% (n = 360,000);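 further: 0% = vehicle wells and -100% = peptide control; nearly all actives have a fitted effect of over 45% in size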
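AMA1 (3D7) with his tag at 25 nM final met compounds first, then biotinylated RON2 peptide at 25 nM; detection used donor plus acceptor beads, 10 µg/mL apiece, read by AlphaScreen after 30 min at room temperature.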
Pf growth 48h: Primary qHTS for delayed death inhibitors of the malarial parasite plastid, 48 hour incubation; P. falciparum luciferase growth in erythrocytes, 48 h; Potency, µM (series often up to 28.7 µM), inactives show top-dose activity change, negative = inhibition, most hits filed as inhibitors; actives 5.9% (n = 310,000); AID 504832, 2011; further: on the % scale 0 is the no-effect control and ±100 the full control effect
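Luciferase-expressing P. falciparum in infected erythrocytes (2% hematocrit, 0.1% parasitemia final) in RPMI 1640/0.5% Albumax were exposed to compound for 48 hours at 37 C, 5% CO2; growth read as luminescence.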
An asterisk follows results filed as active; i = inactive; u = inconclusive; x = not tested or not shown; [ ] = another dose, or the depositor's remark. Unless noted, the call rests on the fitted dose curve; in most records, active means well fitted curve in the direction sought with a large enough effect; inconclusive means small, poorly fitted or top-dose-only effect, or another doubt; inactive means no such curve, though single readings can be large; an effect the other way counts as inactive or inconclusive. Potency means the concentration at half of the fitted maximal effect.

SMILES	SARS PLP yeast	HCV inh	Pf growth 96h	NS1 function inh	AMA1 RON2 block	Pf growth 48h
O=C(O)C1=C/C(=C(/c2ccccc2)c2cc(C(=O)O)c(O)c3ccccc23)c2ccccc2C1=O	x	x	x	8.3%	x	x
O=C(Nc1nc(-c2ccc([N+](=O)[O-])cc2)cs1)c1c(F)cccc1F	0.1%	-15.9%	0.0%	13.3%	5.7%	-18.4%[1.15 µM]
Oc1ccccc1Nc1nc(NCC2CCCO2)c2ccccc2n1 (configuration not stated)	0.3%	u	u	-9.9%	25.3%	2.33µM*
O=C(O)Cc1c[nH]c2ccccc12	x	27.2%	x	x	8.3%	x
O=C1C2C(c3cccc(/C=C/c4ccccc4)c3)CC=CC2C(c2ccc3ccccc3c2)N1Cc1ccccc1 (configuration not stated)	1.0%	12.5%	u	-1.8%	-7.2%	u
CN(Cc1ccccc1)Cc1nc2c(c(=O)n(C)c(=O)n2C)n1Cc1ccc(F)cc1	-3.3%	-18.1%	11.7µM*	-80.6%	-3.3%	11.7µM*
CCOC(=O)c1c(NC(=O)c2ccoc2C)sc(C(=O)N(C)C)c1C	24.2%	-16.4%	10.4µM*	-1.4%	3.7%	x
O=Cc1cccn1Cc1ccccc1[N+](=O)[O-]	-12.1%	5.9%	9.28µM*	21.0%	7.8%	-2.4%
CNC(=O)/C(=C\c1ccco1)NC(=O)c1ccco1	2.0%	17.3%	0.0%	0.7%	6.2%	9.28µM*
CCc1ccc(O)c(CNCCNCc2cc(CC)ccc2O)c1	4.2%	u	5.86µM*	x	57.0%	6.57µM*
COc1ccc(OC)c(-c2cc(C(=O)Nc3c(C)nn(Cc4ccccc4Cl)c3C)no2)c1	-4.3%	15.8µM*	88.1%	-62.4%	-9.7%	13.1µM*
Cc1ccc(S(=O)(=O)N(C)C)cc1NC(=O)Cn1c(CN2CCOCC2)nc2ccccc2c1=O	3.0%	8.3%	-20.0%	-1.5%	-0.5%	14.7µM*
CCN(C(=S)Nc1ccc(Oc2ccccc2)cc1)c1ccccc1	14.5%	u	u	-5.2%	30.3%	5.9%
O=C(CCNS(=O)(=O)c1cccc2nsnc12)NCCC1=CCCCC1	6.7%	u	1.7%	-3.4%	11.2%	-9.7%
Cc1cc(-c2nnc3n2N=C(c2ccc(F)cc2)CS3)n[nH]1	1.7%	-1.1%	u	0.6%	1.8%	-13.0%
Cc1ccc(C)c(NC(=O)C2C3CCCC2C3c2ccccc2)c1 (configuration not stated)	11.4%	11.8%	11.7µM*	4.6%	-12.0%	-6.1%
Cc1ccccc1NC(=O)CN1C(=O)NC(C)(CCc2ccccc2)C1=O (configuration not stated)	1.3%	-3.9%	-21.6%	x	-4.3%	13.1µM*
CCOCCCN(C(=O)c1snc(C(N)=O)c1N)C(C(=O)NC1CCCC1)c1ccc(OC)cc1 (configuration not stated)	0.2%	-1.7%	5.4%	0.3%	-1.8%	8.28µM*
CC(CCc1ccccc1)NC(=O)c1ccc(-n2cncn2)c([N+](=O)[O-])c1 (configuration not stated)	-3.8%	-19.8%	3.1%	x	8.3%	-22.8%
COc1ccc(-n2c(SCC(=O)Nc3ccccc3)nc3c(c2=O)SCC3)cc1	12.2%	9.8%	0.9%	4.8%	10.3%	x
COc1ccc(/C=N\NC(=O)c2cccc(F)c2)cc1COc1ccccc1	x	-18.2%	x	x	1.7%	x
O=S(=O)(c1ccc(F)c(F)c1F)N1CCN(C(=S)Nc2ccccc2)CC1	-2.8%	-16.3%	u	x	-4.7%	2.33µM*
Fc1cccc(Cl)c1Cn1nnc2c(NCc3ccncc3)ncnc21	0.9%	10µM*	i	5.0%	8.0%	u
O=[N+]([O-])c1ccc(S(=O)(=O)c2ccccc2)nc1	-12.5%	u	1.65µM*	-97.8%	-2.3%	2.94µM*
Cn1c(Cn2c(=O)sc3ccccc32)nnc1SCC(=O)N1CCc2ccccc21	7.0%	19.6%	5.22µM*	2.7%	-4.1%	5.3%
SMILES	SARS PLP yeast	HCV inh	Pf growth 96h	NS1 function inh	AMA1 RON2 block	Pf growth 48h
CCCCCCOc1ccc(CN2CCN(CCO)CC2)cc1	-13.0%	10µM*	x	-22.7%	-14.1%	102.0%
O=C(CC1OC(=O)c2ccccc21)Nc1ccc(Cl)c(S(=O)(=O)N2CCCCC2)c1 (configuration not stated)	x	u	3.7%	x	-22.3%	-24.5%
c1cc(C(c2nnnn2C2CCCCC2)N2CCN3CCCC3C2)ccn1 (configuration not stated)	-6.5%	2.2%	18.0%	-3.6%	1.1%	u
Cc1cc(NC(=O)Cc2ccccc2)ccc1NC(=O)c1cccs1	0.1%	15.3%	u	-0.4%	42.6%	7.2%
O=C(O)C1C(=O)NCC1c1ccccc1 (configuration not stated)	1.8%	17.4%	2.6%	8.6%	-1.3%	-1.6%
CC(C)(C)C1CCc2nc(NC(=O)Cc3cn4ccsc4n3)sc2C1 (configuration not stated)	-11.2%	22.4µM*	x	u	-13.0%	-12.2%
O=C(Cn1c(=S)[nH]c2ccccc2c1=O)N1CCC2(CC1)OCCO2	6.1%	3.6%	40.4%	6.9%	4.8%	9.5%
[O-]C1=N[N+](=C(c2ccccc2)c2ccccc2)C1	x	19.1%	x	x	22.3%	x
CC(=O)OC[C@H]1O[C@@H](Oc2cc(O)cc3oc(-c4ccc(O)cc4)cc(=O)c23)[C@H](O[C@@H]2O[C@@H](C)[C@H](O)[C@@H](O)[C@H]2O)[C@@H](O)[C@@H]1O	9.1%	14.3%	x	x	4.6%	x
CC(C)(C)OC[C@H](NC(=O)c1[nH]cnc1C(=O)Nc1ccccc1F)C(=O)OC(C)(C)C	x	x	x	x	107.5%	x
CCOC(=O)[C@@H]1[C@H]2COc3ccc(Br)cc3[C@@H]2N2C(=O)N(c3ccc(OC)cc3)C(=O)[C@]12C	0.9%	15.4%	3.29µM*	-6.7%	0.0%	-1.8%
Cc1ccn2c(=O)nc(SCC(=O)N3CCCCC3)nc2c1	0.8%	0.8%[8.37 µM]	u	x	29.2%	3.1%
Cc1cc(NC(=O)CCSc2nc(-c3ccco3)cc(C(F)(F)F)n2)n(-c2ccccc2)n1	7.2%	u	-16.4%	11.6%	0.8%	11.7µM*
CC(C)(c1ccccc1)c1ccc(OCCCN2CCNCC2)cc1	0.7%	8.91µM*	u	-2.8%	-14.4%	u
O=C(CCCCCNC(=O)N1CCn2c1nc1ccccc12)NCc1ccccc1	-3.0%	-26.2%	u	-16.6%	0.0%	u

Screens: PubChem, National Center for Advancing Translational Sciences (NCATS)
